These results are taken from PubChem BioAssay.

Molecules are shown by their SMILES. Activity calls are given as the source filed them.

In experiment [1] the test system is Human papillomavirus type 1a protein E7 (residues 44-93). Nature of the experiment: small molecules binding HPV E7 44-93 – biochemical, small-molecule microarray, residues 44-93, 635 nm fluorescence, primary screen (AID 1108).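 Note: E7 fragment applied at 1 µg/mL in TBST for 1 h at 4 C; score combines spot fluorescence with its signal to noise ratio.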 Conditions: fluorescence 635 nm, higher = more signal.
Experiment [2] is described as follows: hepatitis C replication reporter changes, two-sided – Huh7 cells, luciferase reporter, HCV replication inhibitor project, primary screen (AID 1109).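 Note: huh7 hepatoma cells harbouring a luciferase neomycin HCV replicon reporter; luciferase luminescence as measure of HCV replicon replication; test concentration not given here.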 Conditions: Huh7 HCV replicon luciferase reporter, 48 h; higher = more signal. On the technique in general: In a reporter assay the amount or activity of a reporter protein is the signal.
For experiment [3], the target named is Left-right determination factor 2 (Homo sapiens) (UniProt O00292). Nature of the experiment: small molecules binding LEFTY2 protein – biochemical, small-molecule microarray, 635 nm fluorescence scan, primary screen (AID 1110). The following applies: higher = more signal.
Chain of Left-right determination factor 2 (Homo sapiens) (O00292 whole entry, looked up): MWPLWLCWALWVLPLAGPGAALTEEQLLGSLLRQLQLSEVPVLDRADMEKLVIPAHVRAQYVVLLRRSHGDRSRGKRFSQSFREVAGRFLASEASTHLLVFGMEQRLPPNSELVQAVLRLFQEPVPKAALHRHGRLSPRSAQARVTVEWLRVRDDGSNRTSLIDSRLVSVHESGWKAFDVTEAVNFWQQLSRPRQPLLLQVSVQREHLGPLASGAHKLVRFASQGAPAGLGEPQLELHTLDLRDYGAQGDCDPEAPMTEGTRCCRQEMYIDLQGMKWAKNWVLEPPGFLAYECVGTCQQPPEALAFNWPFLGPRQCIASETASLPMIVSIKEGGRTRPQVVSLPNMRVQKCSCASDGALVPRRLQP
For experiment [4], the target named is Calmodulin-1 (Homo sapiens) (UniProt P0DP23). Kind of experiment: small molecules binding calmodulin-1 with EGTA – biochemical, small-molecule microarray, Cy5-labelled CALM1, profiling panel (AID 1111).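 Note: labelled calmodulin applied in Tris saline Tween buffer holding calcium plus EGTA and DTT.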 The following applies: Cy5-CALM1 binding fluorescence, higher = more signal.
Experiment [5] has the same target. Nature of the experiment: small molecules binding Ca-loaded calmodulin-1 – biochemical, small-molecule microarray, Cy5-labelled CALM1, plus calcium, artefact control for SMM control-protein annotation, profiling panel (AID 1112).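 Note: score merges spot fluorescence with signal to noise from triplicate slides.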 The following applies: Cy5-CALM1 binding fluorescence, higher = more signal.
Experiment [6] is described as follows: probe aWnt5a binding to arrayed compounds – biochemical, biotinylated probe, 635/667 nm fluorescence, primary screen (AID 1113).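 Note: score merges 667 nm fluorescence intensity with signal-to-noise per printed feature.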 Conditions: small-molecule microarray, higher = more signal.
Experiment [7] is described as follows: probe aShh binding to arrayed compounds – biochemical, biotinylated probe, 635/667 nm fluorescence, primary screen (AID 1114).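 Note: probe is biotin-labelled aShh protein from a stem cell growth factor screen; measures binding of labelled protein to compounds printed on the slide; score merges feature fluorescence at 667 nm with signal-to-noise.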 Conditions: small-molecule microarray, higher = more signal.
A short description of experiment [8]: probe aNog binding to arrayed compounds – biochemical, biotinylated probe, 635/667 nm fluorescence, primary screen (AID 1115).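 Note: probe is biotinylated aNog protein used at 0.15 µg/mL for 1 h at 4 C; z-score combines 667 nm fluorescence of each spot with its signal to noise.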 The following applies: small-molecule microarray, higher = more signal.
Experiment [9] deals with Torsin-1A-interacting protein 1 (Homo sapiens) (UniProt Q5JTV8). Kind of experiment: compound microarray binding of lysate hLAP1 – cell lysate, small-molecule microarray, COS7 lysate, 635/667 nm fluorescence, primary screen (AID 1116). Conditions: 635 nm fluorescence, higher = more signal.
Chain of Torsin-1A-interacting protein 1 (Homo sapiens) (Q5JTV8 whole entry, looked up): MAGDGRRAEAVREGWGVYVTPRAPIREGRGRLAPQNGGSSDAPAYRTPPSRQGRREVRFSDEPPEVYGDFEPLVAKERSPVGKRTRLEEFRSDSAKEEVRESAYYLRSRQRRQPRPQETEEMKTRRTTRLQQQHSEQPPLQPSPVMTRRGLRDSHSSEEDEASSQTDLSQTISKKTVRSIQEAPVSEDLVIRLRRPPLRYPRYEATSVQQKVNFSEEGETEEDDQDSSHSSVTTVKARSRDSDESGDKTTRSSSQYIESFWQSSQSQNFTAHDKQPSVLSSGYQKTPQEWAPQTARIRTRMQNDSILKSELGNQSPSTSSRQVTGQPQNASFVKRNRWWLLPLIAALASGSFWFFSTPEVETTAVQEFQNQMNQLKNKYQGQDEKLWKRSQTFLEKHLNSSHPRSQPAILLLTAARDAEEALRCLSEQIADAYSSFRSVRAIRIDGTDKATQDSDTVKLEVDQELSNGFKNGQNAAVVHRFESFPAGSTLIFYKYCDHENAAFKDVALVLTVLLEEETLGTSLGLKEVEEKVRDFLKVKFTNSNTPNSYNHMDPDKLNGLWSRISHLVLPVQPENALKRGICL
The target of experiment [10] is Alpha-bungarotoxin (Bungarus multicinctus) (UniProt P60615). Kind of experiment: compounds binding labelled alpha-BTX control protein – biochemical, small-molecule microarray, Alexa647 label, 635/667 nm fluorescence, artefact control for SMM control protein annotation, profiling panel (AID 1117). The following applies: alpha-BTX-A647 binding fluorescence, higher = more signal.
Chain of Alpha-bungarotoxin (Bungarus multicinctus) (P60615 whole entry, looked up): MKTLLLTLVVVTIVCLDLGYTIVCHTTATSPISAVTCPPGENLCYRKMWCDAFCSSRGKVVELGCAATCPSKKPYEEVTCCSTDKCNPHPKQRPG

Experiment [11] has as its target Albumin (Bos taurus) (UniProt P02769). Nature of the experiment: compounds binding labelled BSA control protein – biochemical, small-molecule microarray, Alexa647 label, 635/667 nm fluorescence, artefact control for SMM control protein annotation, profiling panel (AID 1118).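 Note: score merges 667 nm emission intensity and signal-to-noise per printed compound spot.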 Conditions: BSA-A647 binding, fluorescence 635 nm, higher = more signal.
Experiment [12] is described as follows: probe aXIP binding to arrayed compounds – biochemical, NeuroSMM set, 635/667 nm fluorescence, primary screen (AID 1119).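 Note: probe is the protein aXip251-270 applied at 1 µg/mL to compound-printed slides; binding of probe to printed compounds measured as 667 nm fluorescence plus signal to noise.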 Conditions: small-molecule microarray, higher = more signal, called active from +8 up or from −8 down.
Experiment [13] can be described thus: probe aNOTCH3 binding on compound microarray – biochemical, small-molecule microarray, 635/667 nm fluorescence, primary screen (AID 1120).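 Note: probe is a biotin-tagged antibody raised against NOTCH3 rather than NOTCH3 protein; score merges spot fluorescence near 667 nm with spot signal to noise.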 The following applies: higher = more signal.
The nature of experiment [14]: probe aNOTCH2 binding on compound microarray – biochemical, small-molecule microarray, 635/667 nm fluorescence, primary screen (AID 1121).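 Note: score merges feature fluorescence read at 667 nm with its signal to noise.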 Conditions: higher = more signal.
Experiment [15] concerns the target Carbonic anhydrase 2 (Homo sapiens) (UniProt P00918). Nature of the experiment: compounds binding carbonic anhydrase 2 – biochemical, small-molecule microarray, Alexa647-labelled CAII, profiling panel (AID 1122). Conditions: CAII-A647 binding fluorescence, higher = more signal.
A short description of experiment [16]: COS7 lysate on small-molecule microarray, probe aHis, 635 nm (AID 1123).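 Note: z-score combines 667nm fluorescence intensity with signal-to-noise per printed compound spot.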 The following applies: COS7 cell lysate, fluorescence, higher = more signal.
A short description of experiment [17]: probe aLAP1 signal on lysate-treated microarray – cell lysate, small-molecule microarray, COS7 lysate, primary screen (AID 1124).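 Note: lysate comes from COS7 cells expressing LAP1 and is applied at 0.3 µg/mL; score merges spot fluorescence near 667 nm with signal-to-noise over triplicate slides.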 The following applies: probe aLAP1, fluorescence, higher = more signal.
Experiment [18] concerns Sam68 (KHDRBS1). Kind of experiment: compounds binding KHDRBS1 protein – biochemical, small-molecule microarray, 635 nm fluorescence, primary screen (AID 1125).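 Note: score merges 667 nm channel intensity with signal to noise over triplicate slides.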 Conditions: higher = more signal.
Experiment [19] concerns Chordin-like protein 2 (CHRDL2). Kind of experiment: compounds binding chordin-like 2 – biochemical, small-molecule microarray, 635 nm fluorescence, primary screen (AID 1126).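 Note: printed compound slides probed with Chrdl2 protein at 4 µg/mL for 1 h at 4 C; score merges 667 nm emission intensity with signal to noise over three replicate slides.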 The following applies: fluorescence 635 nm, higher = more signal.
The target in experiment [20] is Concanavalin-A (Canavalia ensiformis) (UniProt P02866). Kind of experiment: compounds binding concanavalin A lectin – biochemical, small-molecule microarray, Alexa647 label, 635 nm, artefact control for SMM control protein annotation, primary screen (AID 1127).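 Note: z combines 667 nm emission intensity with signal-to-noise across three replicate slides.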 Conditions: ConA-A647 binding fluorescence, higher = more signal.
Chain of Concanavalin-A (Canavalia ensiformis) (P02866 whole entry, looked up): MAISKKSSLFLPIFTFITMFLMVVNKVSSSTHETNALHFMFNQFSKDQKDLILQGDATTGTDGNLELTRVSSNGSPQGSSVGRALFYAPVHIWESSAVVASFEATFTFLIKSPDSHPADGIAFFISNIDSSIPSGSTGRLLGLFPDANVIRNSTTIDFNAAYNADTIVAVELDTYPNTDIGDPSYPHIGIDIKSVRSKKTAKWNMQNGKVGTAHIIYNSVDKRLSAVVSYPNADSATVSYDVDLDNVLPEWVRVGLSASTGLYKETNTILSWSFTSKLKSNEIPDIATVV

Chain of Albumin (Bos taurus) (P02769 whole entry, looked up): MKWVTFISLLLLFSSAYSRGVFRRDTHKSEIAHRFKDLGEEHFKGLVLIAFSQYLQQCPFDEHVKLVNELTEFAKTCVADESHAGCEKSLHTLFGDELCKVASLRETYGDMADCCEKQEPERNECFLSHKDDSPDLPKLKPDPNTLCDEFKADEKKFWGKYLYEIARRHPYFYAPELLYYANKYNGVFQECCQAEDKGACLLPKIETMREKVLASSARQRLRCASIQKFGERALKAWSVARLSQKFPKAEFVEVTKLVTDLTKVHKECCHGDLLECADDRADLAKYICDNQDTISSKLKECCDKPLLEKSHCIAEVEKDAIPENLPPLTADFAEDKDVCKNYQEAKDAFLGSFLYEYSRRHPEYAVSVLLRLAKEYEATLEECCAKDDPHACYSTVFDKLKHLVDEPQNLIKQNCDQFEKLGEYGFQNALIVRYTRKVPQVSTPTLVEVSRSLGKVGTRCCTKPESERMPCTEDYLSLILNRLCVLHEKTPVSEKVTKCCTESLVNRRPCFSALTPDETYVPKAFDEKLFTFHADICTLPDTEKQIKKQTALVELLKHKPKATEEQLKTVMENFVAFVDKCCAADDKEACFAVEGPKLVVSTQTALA

As to `CN(C)CCCCNC(=O)[C@H]1C[C@H]2C(=O)N[C@@H](Cc3ccccc3)C(=O)N2[C@H]1c1ccc(O)cc1`, the composite z-score in [1] was 1.38; in experiment [3], 1.17; in experiment [4], 0.561; in experiment [5], 0.746; in [6], -0.0866; in experiment [7], -0.0243. The composite z-score is 0.355 in experiment [8]; 0.945 in experiment [9]; 1.55 in experiment [10]; 0.356 in [11]; 0.143 in experiment [13]; -0.0684 in experiment [14]. Besides, the composite z-score turned out to be 0.158 in experiment [15]; 0.538 in experiment [16]; 0.263 in [17]; 1.3 in experiment [18]; 0.956 in [19]; 0.863 in experiment [20]. In addition, the z-score in experiment [2] came out at 0.506. In experiment [12], the composite Z-score was 0.124 (inactive).

Regarding `[N-]=[N+]=Nc1ccccc1C[C@]1(C(=O)NCCN2CCOCC2)N=C(c2ccc(OCCCO)cc2)O[C@H]1c1ccccc1`, the composite z-score in experiment [1] was 1.03; in experiment [3], -0.0447; in experiment [4], 0.169; in [5] it was 0.129; in [6], -0.103; in experiment [7], 0.123. The composite z-score in experiment [8] is -0.465; in experiment [9], 1.44; in experiment [10], 0.968; in experiment [11], 0.323; in experiment [13], 0.194; in [14], -0.0849. Moreover, the composite z-score came out at 0.597 in experiment [15]; 2.7 in experiment [16]; 0.203 in experiment [17]; 1.3 in experiment [18]; 0.497 in experiment [19]; 0.702 in [20]. The compound also registered a z-score in experiment [2] of -1.99. Besides, the composite Z-score in experiment [12] is 0.619 (inactive).

With `C=CC(COC(C)=O)NS(=O)(=O)c1ccc(Br)cc1` (stereo not given), the composite z-score is 0.62 in [1]; 0.65 in [3]; -0.467 in experiment [4]; -0.883 in [5]; 0.093 in experiment [6]; 0.0948 in [7]. The composite z-score was -0.149 in [8]; 0.366 in experiment [9]; 0.601 in experiment [10]; -0.68 in experiment [11]; -0.0337 in experiment [13]; -0.133 in experiment [14]. Besides, the composite z-score in experiment [15] was -0.0235; in experiment [16] it was -0.01; in experiment [17], 0.0423; in [18] it was 0.591; in [19], 0.912; in [20], 0.682. In experiment [2], this compound gave a z-score of -0.437. For the same compound, in [12], the composite Z-score was 0.0518 (inactive).

Take `O=C1C2C=CC(C(O)c3ccc(F)cc3)N(Nc3ccccc3)C2C(=O)N1c1ccccc1` (stereo not given): the composite z-score is 1.42 in experiment [1]; -0.238 in experiment [3]; 0.691 in [4]; 0.619 in experiment [5]; 0.0597 in experiment [6]; -0.289 in [7]. Moreover, the composite z-score in experiment [8] was determined as 0.195; in [9], 0.691; in experiment [10], 1.97; in experiment [11], 0.843; in [13] it was 0.189; in experiment [14], 0.0449. The composite z-score was 0.734 in [15]; 2.88 in [16]; -0.364 in [17]; 0.654 in experiment [18]; -0.527 in experiment [19]; -0.398 in experiment [20]. Moreover, in experiment [2], the z-score is -0.379. For the same compound, the composite Z-score in experiment [12] was 0.121 (inactive).

`O=C1OCCC=C[C@H]2OC34C=CCN(Cc5ccccc5)C(=O)[C@H]3N(CCCO)C(=O)[C@@H]4C12` (stereo not given in full): the composite z-score in [1] is -0.786; in experiment [3], -0.424; in [4], -0.438; in experiment [5], 0.0072; in [6], -0.164; in [7] it was -0.206. Besides, the composite z-score in experiment [8] was -0.0602; in [9], 0.0647; in experiment [10], -0.473; in experiment [11], 0.117; in experiment [13] it was -0.275; in experiment [14], -0.164. Besides, the composite z-score was 0.897 in experiment [15]; 0.0967 in [16]; -0.322 in experiment [17]; -1.22 in [18]; -0.229 in experiment [19]; -0.731 in experiment [20]. Moreover, the z-score in experiment [2] was -0.0946. Also, the composite Z-score in experiment [12] was -0.241 (inactive).

For `COc1ccc([Si](C)(C)[C@H]2[C@H](CCn3cc(CCO)nn3)O[C@@]3(C(=O)N(Cc4ccc(N5CCOC5=O)cc4)c4ccccc43)[C@@H]2C)cc1`, the composite z-score in [1] is 0.469; in experiment [3], -0.129; in experiment [4] it was 0.122; in experiment [5], 0.0117; in experiment [6], -0.124; in [7] it was 0.0469. Also, the composite z-score in experiment [8] is 0.0581; in experiment [9], 1.03; in experiment [10], 1.27; in experiment [11] it was 0.535; in experiment [13], -0.0126; in experiment [14], -0.112. The composite z-score in [15] is 0.458; in [16] it was 1.94; in experiment [17], 0.622; in experiment [18], 1.23; in [19], 0.21; in [20], 0.702. The compound also registered a z-score in experiment [2] of -4.2. The composite Z-score in [12] was 0.533 (inactive).
